Results: PubChem BioAssay (NCI)
Compounds without any hit were thinned out: in the full panel of roughly 83,000, 20% have a hit.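 How to read the values: 0–100, growth inhibition (40 = 60% inhibited); 0, no net growth; -100 to 0, cell death (-40 = 40% of starting cells died; -100 = all dead).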 A number with no mark means an inactive call. The source made the active and inactive calls. Rule for the calls: active = growth percent below 10; inactive = the rest.

Assays:
Assay in all cases: NCI-60 one-dose screen, 48 h (100 = growth as untreated, 0 = no growth, -100 = all killed)
DU-145 prostate = details: 10 µM
K-562 leukemia = details: 10 µM
MALME-3M melanoma = details: 10 µM
MDA-MB-231 breast = details: 10 µM
RXF 393 renal = details: 10 µM
SF-268 CNS = details: 10 µM
SF-295 CNS = details: 10 µM
SF-539 CNS = details: 10 µM
UACC-257 melanoma = details: 10 µM
M14 melanoma = details: 10 µM
HCT-15 colon = details: 10 µM
HT29 colon = details: 10 µM
SNB-75 CNS = details: 10 µM
SNB-19 CNS = details: 10 µM
U251 CNS = details: 10 µM
PC-3 prostate = details: 10 µM
SK-MEL-5 melanoma = details: 10 µM
UACC-62 melanoma = details: 10 µM unless noted
LOX IMVI melanoma = details: 10 µM
SK-MEL-28 melanoma = details: 10 µM

Row | Structure (SMILES) | growth (DU-145 prostate) | growth (K-562 leukemia) | growth (MALME-3M melanoma) | growth (MDA-MB-231 breast) | growth (RXF 393 renal) | growth (SF-268 CNS) | growth (SF-295 CNS) | growth (SF-539 CNS) | growth (UACC-257 melanoma) | growth (M14 melanoma) | growth (HCT-15 colon) | growth (HT29 colon) | growth (SNB-75 CNS) | growth (SNB-19 CNS) | growth (U251 CNS) [%] | growth (PC-3 prostate) | growth (SK-MEL-5 melanoma) | growth (UACC-62 melanoma) [%] | growth (LOX IMVI melanoma) | growth (SK-MEL-28 melanoma) [%]
1 | CC(=Nc1ccccc1)C1=C(O)C(Cc2cccc(F)c2)NC1=O (stereo not given) | -37.9% (active) | 5.47% (active) | 39.8% | 25.9% | 41.7% | 31.1% | -5.61% (active) | -17.5% (active) | 40.6% | 7.5% (active) | 8.21% (active) | -12.1% (active) | 78.3% | 36.2% | 10.8 | 19.2% | 1.57% (active) | 32.9 | 5.05% (active) | 63.5
2 | COc1ccc(C)cc1OC | 99.6% | 92.9% | 97% | 107% | 117% | 98.4% | 95.7% | 109% | 93.9% | 115% | 104% | 108% | 104% | 107% | 97.2 | 105% | 99.7% | 99.5 | 96.1% | 115
3 | O=[N+]([O-])c1ccccc1N=Nc1ccc(O)cc1O | 117% | 120% | 109% | 119% | 121% | 118% | 107% | 113% | 103% | 110% | 112% | 112% | 91.5% | 111% | 115 | 97.2% | 106% | 124 | 99.8% | 121
4 | c1ccc2c(N3CCCCC3)ncnc2c1 | 112% | 94.3% | 142% | 96.5% | 105% | 102% | 109% | 85.3% | 90.2% | 100% | 99.6% | 76.2% | 140% | 99.4% | 93 | 87.3% | 91.8% | 91.3 | 92.8% | 115
5 | O=C(O)COCC(=O)O | 103% | 116% | 83.6% | 106% | 102% | 92.6% | 89.7% | 104% | 87.9% | 111% | 103% | 105% | 81.4% | 108% | 94.7 | 97% | 102% | 111 | 101% | 98.3
6 | CCCOC(=O)C(O)c1ccccc1 (stereo not given) | 113% | 129% | 96.8% | 90% | 111% | 99.7% | 109% | 101% | 108% | 93.8% | 97.5% | 103% | 96.7% | 107% | 115 | 101% | 104% | 98.2 | 104% | 116
7 | O=C1C[C@H](c2ccccc2)[C@H](c2ccccc2)C1 | 121% | 111% | 89.6% | 99.1% | 111% | 105% | 108% | 103% | 107% | 103% | 102% | 105% | 91.8% | 96.1% | 103 | 79.4% | 104% | 90.2 | 102% | 109
8 | COC(=O)Nc1nc2ccc(C(=O)c3ccc(F)cc3)cc2[nH]1 | -31% (active) | -37% (active) | 57.5% | 26.5% | -41.2% (active) | 22.6% | -3.22% (active) | -21.8% (active) | -2.09% (active) | 15.6% | 5.81% (active) | 7.47% (active) | 31% | 33.5% | 14.3 | 2.25% (active) | 13.6% | 36 | 28.4% | 54.2
9 | CCCCOC(=O)c1ccc(C(C)C)cc1 | 106% | 106% | 87% | 109% | 112% | 100% | 101% | 96.6% | 77.3% | 96.5% | 101% | 94.9% | 84.3% | 105% | 93.8 | 84.7% | 106% | 103 | 96.7% | 111
10 | CCOC(=O)C(O)C(O)C(=O)OCC (stereo not given) | 106% | 102% | 106% | 110% | 125% | 102% | 104% | 109% | 106% | 104% | 99.1% | 105% | 99% | 103% | 102 | 98% | 97.5% | 102 | 99.8% | 106
11 | CCOC(=O)c1cc2cccc(OC)c2oc1=O | 123% | 99% | 115% | 107% | 122% | 111% | 130% | 107% | 98.2% | 99.4% | 97.3% | 113% | 99.5% | 105% | 105 | 106% | 105% | 89.8 | 104% | 116
12 | CCN=c1cc2sc3cc(NCC)c(C)cc3nc-2cc1C | -18.9% (active) | 11.8% | -30.9% (active) | 2.51% (active) | 74.7% | -11.3% (active) | -72.4% (active) | -9.62% (active) | 6.74% (active) | 21.4% | 8.95% (active) | 16.7% | 52% | 4.67% (active) | 10.7 | 3.93% (active) | -56.9% (active) | 61.3 | 2.17% (active) | 60.4
13 | C=CC[N+](C)(C)C | 120% | 102% | 98.8% | 108% | 100% | 112% | -10.9% (active) | 98.1% | 101% | 107% | 98.7% | 104% | 94.3% | 98.7% | 101 | 97.6% | 105% | 102 | 92.2% | 107
14 | CCc1ccc(/C(C#N)=C/C=C/c2ccccc2)cc1 | 24.9% | 14.9% | 51.2% | 63.2% | 11.9% | 65.1% | 21.3% | 18.6% | 31.5% | 23.1% | 38.7% | -5.6% (active) | 0.0202% (active) | 59.5% | 21.3 | 19% | 9.25% (active) | 29.6 | 44% | 51.8
15 | CC1(C(N)=O)CCC(C(=O)O)C1(C)C (stereo not given) | 113% | 114% | 74.9% | 91.2% | 104% | 104% | 91.2% | 96.8% | 99.5% | 108% | 96.4% | 104% | 92.4% | 99% | 98.2 | 98.1% | 98% | 87 | 104% | 103
16 | O=C(/C=C\c1ccc(O)cc1)c1ccccc1 | 101% | 99.2% | 82.7% | 92.4% | 110% | 90% | 110% | 92.3% | 98% | 72.8% | 88.5% | 86.8% | 81.4% | 104% | 80.7 | 90.6% | 97.3% | 94.8 | 94.4% | 103
